Data on ten molecules can be found in PubChem BioAssay (Tox21).

Unmarked numbers belong to inactive results. Records with an inconclusive call do not appear. Activity calls are given as the source filed them. Unless noted, calls come from the whole dose curve; as a rule, active = well fitted curve in the direction sought with a large enough effect in the repeat runs; inconclusive = weak or mixed curves; inactive = no such curve, though single readings can be large; an effect the other way counts as inactive or inconclusive.

In assay [1] the target is Thyrotropin-releasing hormone receptor (Homo sapiens) (UniProt P34981). The assay can be described thus: qHTS assay to identify small molecule agonists of the thyrotropin-releasing hormone receptor (TRHR) signaling pathway (AID 1346891; calls by dose curve; note: series mostly up to about 58 µM). The procedure, abridged: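 TRHR-expressing HEK293 cells were plated 18 h at 37 °C/5% CO2, loaded with calcium dye 2 h at 37 °C, then given compound in DMSO; fluorescence was read kinetically for 3 min at 1 s intervals.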
Chain of Thyrotropin-releasing hormone receptor (Homo sapiens) (P34981 whole entry, looked up): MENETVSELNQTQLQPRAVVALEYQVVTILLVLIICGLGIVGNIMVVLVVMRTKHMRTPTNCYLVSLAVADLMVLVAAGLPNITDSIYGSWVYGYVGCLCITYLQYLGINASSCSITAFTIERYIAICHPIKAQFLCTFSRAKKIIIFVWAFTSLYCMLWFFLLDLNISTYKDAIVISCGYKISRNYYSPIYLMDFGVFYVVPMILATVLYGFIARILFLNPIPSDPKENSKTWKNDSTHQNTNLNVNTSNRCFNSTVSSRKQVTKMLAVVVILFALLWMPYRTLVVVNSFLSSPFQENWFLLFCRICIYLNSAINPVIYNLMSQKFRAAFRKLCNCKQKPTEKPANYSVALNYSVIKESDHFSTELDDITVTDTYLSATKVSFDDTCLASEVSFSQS

Assay [2] is described as follows: Human pregnane X receptor (PXR) small molecule agonists, qHTS cell viability counter screen (AID 1346977). Note: nearly all actives have a fitted effect of over 50% in size. Note: potency is the fitted concentration of half-maximal effect. In a few lines:
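PXR-Luc HepG2 cells in medium with 5% charcoal-stripped FBS were pre-incubated 5hr, then exposed to compounds for 24hr at 37C. Viability was read in the same wells by CellTiter-Fluor fluorescence, reagent added after 23hr with a 1hr incubation.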

The nature of assay [3]: Caspase-3/7 induction in HepG2 cells by small molecules, qHTS assay (AID 1346978). Note: nearly all actives have a fitted effect of over 15% in size. In a few lines: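 Wild-type HepG2 cells (2,000/well) were settled 5 h at 37 C, 5% CO2, then exposed to compounds in DMSO for 17 h. Caspase-3/7 activity was read by luminescence 30 min after adding Caspase-Glo 3/7 reagent at room temperature.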
Assay [4] in a line: Caspase-3/7 induction in CHO-K1 cells by small molecules, qHTS cell viability counter screen (AID 1346979). Note: nearly all actives have a fitted effect of over 35% in size. In a few lines:
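Wild-type CHO-K1 cells were seeded at 1,500 per well, rested 5hr at 37 C, then exposed to compounds in DMSO. After 16hr, CellTiter-Fluor reagent was added and fluorescence read 1hr later as the viability measure.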

A short description of assay [5]: Caspase-3/7 induction in HepG2 cells by small molecules, qHTS cell viability counter screen (AID 1346981). Note: series mostly up to about 92 µM; nearly all actives have a fitted effect of over 30% in size. The procedure, abridged:
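CellTiter-Fluor fluorescence measured viability in the same wells used for Caspase-Glo 3/7. HepG2 (wild type) at 2,000 cells/well were pre-incubated 5 hr, dosed, and given reagent at 16 hr, with 1 hr further at 37C.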

Assay [6] concerns the target Nuclear receptor subfamily 1 group I member 2 (Homo sapiens) (UniProt O75469). The experiment in a line: Human pregnane X receptor (PXR) small molecule agonists, qHTS assay (AID 1346982). Note: nearly all actives have a fitted effect of over 35% in size. In a few lines:
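Agonist mode: luminescence from ONE-Glo after 24 h compound exposure at 37C in HepG2 cells carrying hPXR-responsive CYP3A4 luciferase, plated in charcoal-stripped serum medium 5 h beforehand.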

Assay [7] deals with Cytochrome P450 2D6 (Homo sapiens) (UniProt P10635). The assay can be described thus: Cytochrome P450 Family 2 Subfamily D Member 6 (CYP2D6) small molecule antagonists: luciferase reporter qHTS assay (AID 1671196). For activity change, negative = inhibition: series mostly up to about 120 µM. Note: nearly all actives have a fitted effect of over 50% in size. Note: potency is the fitted concentration of half-maximal effect. The procedure, abridged: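 CYP2D6 activity was followed as luminescence from its luciferin product after a 1 h NADPH-driven reaction at room temperature. Enzyme-substrate mix and compound were pre-incubated for 10 min, and the signal was read 20 min after adding detection reagent.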
Chain of Cytochrome P450 2D6 (Homo sapiens) (P10635 whole entry, looked up): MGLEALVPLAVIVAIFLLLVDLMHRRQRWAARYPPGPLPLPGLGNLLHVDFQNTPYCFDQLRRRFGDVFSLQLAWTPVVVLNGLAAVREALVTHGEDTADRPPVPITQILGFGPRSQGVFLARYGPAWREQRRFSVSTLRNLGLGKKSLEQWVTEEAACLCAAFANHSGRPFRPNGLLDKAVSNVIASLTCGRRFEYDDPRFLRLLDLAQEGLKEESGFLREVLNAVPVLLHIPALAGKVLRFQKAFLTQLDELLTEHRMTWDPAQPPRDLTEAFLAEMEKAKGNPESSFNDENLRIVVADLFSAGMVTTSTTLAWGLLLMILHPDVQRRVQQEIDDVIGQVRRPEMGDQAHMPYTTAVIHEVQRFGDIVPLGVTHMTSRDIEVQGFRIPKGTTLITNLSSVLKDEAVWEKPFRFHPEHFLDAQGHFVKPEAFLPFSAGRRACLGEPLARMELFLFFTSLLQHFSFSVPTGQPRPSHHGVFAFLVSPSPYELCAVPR

The target of assay [8] is Cytochrome P450 2C9 (Homo sapiens) (UniProt P11712). The experiment in a line: Cytochrome P450 Family 2 Subfamily C Member 9 (CYP2C9) small molecule antagonists: luciferase reporter qHTS assay (AID 1671198). For activity change, negative = inhibition: series mostly up to about 120 µM. Note: nearly all actives have a fitted effect of over 50% in size. Note: potency is the fitted concentration of half-maximal effect. In a few lines:
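CYP2C9 activity was measured with a P450-Glo proluciferin substrate. Enzyme–substrate mix was held with compound for 10 min at room temperature, then NADPH regeneration solution was added for 1 h at 37C. Luciferin product was read as luminescence.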

Assay [9] has as its target Cytochrome P450 1A2 (Homo sapiens) (UniProt P05177). The assay can be described thus: Cytochrome P450 Family 1 Subfamily A Member 2 (CYP1A2) small molecule antagonists: luciferase reporter qHTS assay (AID 1671199). For activity change, negative = inhibition: series mostly up to about 120 µM. Note: nearly all actives have a fitted effect of over 50% in size. Note: potency is the fitted concentration of half-maximal effect. The procedure, abridged:
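Luminescence from luciferin formed by CYP1A2 from a proluciferin substrate, read 20 min after detection reagent. Compound was pre-incubated 10 min with enzyme-substrate, and reaction started with NADPH regeneration solution for 1 h at room temperature; furafylline control.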

In assay [10] the target is Voltage-gated inwardly rectifying potassium channel KCNH2 (Homo sapiens) (UniProt Q12809). The assay can be described thus: Human Ether-a-go-go-Related Gene (hERG) channel small molecule antagonists: fluorescence cell-based qHTS assay (AID 1671200). In a few lines:
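U2OS cells expressing the channel were plated at 1000 cells/well, incubated overnight at 37 C, then loaded with FluxOR II thallium-sensitive dye for 1 h at room temperature in the dark, with a further 10 min at room temperature before stimulation.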

Assay [11] is described as follows: Caspase-3/7 induction in CHO-K1 cells by small molecules, qHTS assay (AID 1346980). Note: nearly all actives have a fitted effect of over 15% in size. The procedure, abridged:
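Wild-type cells were seeded at 1,500 per well and settled 5 hr at 37 C, 5% CO2, then exposed to DMSO-dissolved compounds for 17 hr. Caspase-Glo 3/7 reagent was added, and luminescence was read after 30min at room temperature.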

Assay [12] deals with Cytochrome P450 2C19 (Homo sapiens) (UniProt P33261). The assay can be described thus: Cytochrome P450 Family 2 Subfamily C Member 19 (CYP2C19) small molecule antagonists: luciferase reporter qHTS assay (AID 1671197). For activity change, negative = inhibition: series mostly up to about 120 µM. Note: nearly all actives have a fitted effect of over 65% in size. Note: potency is the fitted concentration of half-maximal effect. In a few lines: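 First, compounds are pinned into enzyme-substrate mix and held 10 min at room temperature. Second, NADPH regeneration solution is added and plates incubate 1 h at 37C. Third, detection reagent is added and luminescence read after 20 min.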
Chain of Cytochrome P450 2C19 (Homo sapiens) (P33261 whole entry, looked up): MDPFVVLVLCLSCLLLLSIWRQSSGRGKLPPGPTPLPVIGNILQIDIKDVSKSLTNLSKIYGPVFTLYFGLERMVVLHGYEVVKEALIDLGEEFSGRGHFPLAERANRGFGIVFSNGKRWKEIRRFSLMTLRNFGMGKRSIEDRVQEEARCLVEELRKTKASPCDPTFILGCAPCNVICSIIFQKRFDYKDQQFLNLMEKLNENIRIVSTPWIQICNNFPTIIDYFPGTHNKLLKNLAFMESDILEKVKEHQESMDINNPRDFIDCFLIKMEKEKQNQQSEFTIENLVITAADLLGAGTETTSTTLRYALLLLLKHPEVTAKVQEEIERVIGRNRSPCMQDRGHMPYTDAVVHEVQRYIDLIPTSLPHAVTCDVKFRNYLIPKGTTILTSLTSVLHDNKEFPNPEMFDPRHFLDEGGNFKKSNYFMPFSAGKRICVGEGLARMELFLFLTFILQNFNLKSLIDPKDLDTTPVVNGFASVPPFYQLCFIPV

For assay [13], the target named is Cytochrome P450 3A4 (Homo sapiens) (UniProt P08684). The experiment in a line: Cytochrome P450 Family 3 Subfamily A Member 4 (CYP3A4) small molecule antagonists: luciferase reporter qHTS assay (AID 1671201). The procedure, abridged:
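P450-Glo CYP3A4 system with proluciferin substrate; compounds preincubated 10 min RT with enzyme-substrate mix, then NADPH regeneration added for 1 h RT. Detection reagent 20 min, luminescence read as relative luminescence units.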

For assay [14], the target named is Nuclear receptor subfamily 1 group I member 2 (Homo sapiens) (UniProt O75469). The experiment in a line: CYP3A4 induction through human pregnane X receptor (PXR) by small molecules, qHTS assay (AID 1346984). Note: nearly all actives have a fitted effect of over 40% in size. In a few lines:
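Read-out is luminescence after One-Glo addition, following a 3 hr, 37C incubation with Luciferin-IPA CYP3A4 substrate (3uM final). Before that, compounds were on DPX-2 cells (HepG2 co-transfected with PXR element plus CYP3A4-promoter luciferase) for 24 hr at 37C.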

Assay [15] has the same target. The assay can be described thus: Human pregnane X receptor (PXR) activation by small molecules, qHTS assay (AID 1346985). Note: nearly all actives have a fitted effect of over 40% in size. The procedure, abridged: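 DPX-2 cells (HepG2 co-transfected with a PXR response element and a CYP3A4-promoter luciferase construct) were seeded at 2,000 per well, rested 5 hr at 37C, then exposed to DMSO-dissolved compounds for 24 hr. Activation was read as luciferase luminescence.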
% is set by controls: 0 for no effect and ±100 for the full control effect.

Chain of Cytochrome P450 1A2 (Homo sapiens) (P05177 whole entry, looked up): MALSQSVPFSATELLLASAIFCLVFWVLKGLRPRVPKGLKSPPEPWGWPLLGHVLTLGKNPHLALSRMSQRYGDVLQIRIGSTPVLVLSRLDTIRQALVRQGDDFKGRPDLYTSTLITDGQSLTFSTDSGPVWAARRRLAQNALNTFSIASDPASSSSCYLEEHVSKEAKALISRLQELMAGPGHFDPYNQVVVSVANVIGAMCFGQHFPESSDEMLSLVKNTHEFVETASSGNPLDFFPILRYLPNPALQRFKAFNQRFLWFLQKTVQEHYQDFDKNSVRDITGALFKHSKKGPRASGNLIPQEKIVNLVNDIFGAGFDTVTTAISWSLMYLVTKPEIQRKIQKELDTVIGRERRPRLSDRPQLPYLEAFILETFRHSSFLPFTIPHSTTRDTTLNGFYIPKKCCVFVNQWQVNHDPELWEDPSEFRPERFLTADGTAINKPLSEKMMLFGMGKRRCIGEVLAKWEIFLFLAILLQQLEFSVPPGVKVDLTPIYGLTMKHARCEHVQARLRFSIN
Chain of Voltage-gated inwardly rectifying potassium channel KCNH2 (Homo sapiens) (Q12809 whole entry, looked up): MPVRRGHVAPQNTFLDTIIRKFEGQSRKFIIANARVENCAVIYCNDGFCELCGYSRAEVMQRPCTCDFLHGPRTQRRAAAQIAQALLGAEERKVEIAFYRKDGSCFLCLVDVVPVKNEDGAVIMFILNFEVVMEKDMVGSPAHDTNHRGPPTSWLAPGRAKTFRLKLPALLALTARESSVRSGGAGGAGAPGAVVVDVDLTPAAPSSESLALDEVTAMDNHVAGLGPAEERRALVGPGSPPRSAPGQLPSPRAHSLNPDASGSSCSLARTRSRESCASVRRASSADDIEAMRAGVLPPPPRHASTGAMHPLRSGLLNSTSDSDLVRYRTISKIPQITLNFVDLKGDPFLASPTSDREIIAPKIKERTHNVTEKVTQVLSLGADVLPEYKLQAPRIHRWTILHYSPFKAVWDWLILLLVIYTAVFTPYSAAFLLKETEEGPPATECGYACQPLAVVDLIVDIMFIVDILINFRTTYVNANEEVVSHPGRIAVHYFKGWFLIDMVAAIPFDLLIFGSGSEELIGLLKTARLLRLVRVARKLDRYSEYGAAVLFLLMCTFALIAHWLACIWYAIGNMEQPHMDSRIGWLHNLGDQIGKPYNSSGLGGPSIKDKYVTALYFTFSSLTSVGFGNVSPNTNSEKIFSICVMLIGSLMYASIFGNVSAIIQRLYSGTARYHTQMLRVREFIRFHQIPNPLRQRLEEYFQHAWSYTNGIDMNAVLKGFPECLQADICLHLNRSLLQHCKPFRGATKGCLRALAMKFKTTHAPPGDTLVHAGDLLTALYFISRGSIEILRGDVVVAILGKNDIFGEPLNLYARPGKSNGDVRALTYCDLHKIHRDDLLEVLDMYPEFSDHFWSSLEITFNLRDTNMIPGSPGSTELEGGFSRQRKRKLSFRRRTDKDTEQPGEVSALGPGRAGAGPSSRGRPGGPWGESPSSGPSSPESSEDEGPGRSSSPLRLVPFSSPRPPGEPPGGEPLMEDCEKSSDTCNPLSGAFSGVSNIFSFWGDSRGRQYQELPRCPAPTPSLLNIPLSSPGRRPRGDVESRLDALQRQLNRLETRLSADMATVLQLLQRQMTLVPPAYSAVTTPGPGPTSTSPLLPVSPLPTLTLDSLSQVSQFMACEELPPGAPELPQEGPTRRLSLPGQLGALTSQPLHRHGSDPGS
Chain of Nuclear receptor subfamily 1 group I member 2 (Homo sapiens) (O75469 whole entry, looked up): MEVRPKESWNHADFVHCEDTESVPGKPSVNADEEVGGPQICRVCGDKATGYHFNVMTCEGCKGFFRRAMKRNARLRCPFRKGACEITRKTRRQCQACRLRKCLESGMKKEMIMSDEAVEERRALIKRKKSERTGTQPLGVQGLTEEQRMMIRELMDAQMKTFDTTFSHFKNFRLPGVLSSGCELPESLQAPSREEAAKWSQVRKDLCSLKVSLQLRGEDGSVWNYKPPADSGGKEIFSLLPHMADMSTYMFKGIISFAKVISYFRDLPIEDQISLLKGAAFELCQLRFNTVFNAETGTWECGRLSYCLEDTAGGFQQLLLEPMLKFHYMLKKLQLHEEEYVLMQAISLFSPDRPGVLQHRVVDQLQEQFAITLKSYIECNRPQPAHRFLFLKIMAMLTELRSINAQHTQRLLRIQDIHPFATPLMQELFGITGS
Chain of Cytochrome P450 3A4 (Homo sapiens) (P08684 whole entry, looked up): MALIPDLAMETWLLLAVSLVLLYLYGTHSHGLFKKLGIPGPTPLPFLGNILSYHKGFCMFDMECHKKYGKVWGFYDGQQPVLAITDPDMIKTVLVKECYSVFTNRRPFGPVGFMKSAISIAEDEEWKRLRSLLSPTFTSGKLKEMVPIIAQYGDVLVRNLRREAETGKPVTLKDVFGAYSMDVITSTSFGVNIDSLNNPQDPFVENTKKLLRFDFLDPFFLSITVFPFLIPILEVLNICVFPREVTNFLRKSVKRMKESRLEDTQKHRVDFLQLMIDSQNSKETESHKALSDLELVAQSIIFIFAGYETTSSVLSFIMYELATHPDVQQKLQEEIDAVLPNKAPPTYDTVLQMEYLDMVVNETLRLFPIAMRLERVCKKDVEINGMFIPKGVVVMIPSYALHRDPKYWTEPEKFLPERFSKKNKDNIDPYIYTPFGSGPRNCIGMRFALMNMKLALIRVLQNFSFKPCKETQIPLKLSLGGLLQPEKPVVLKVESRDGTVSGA
Chain of Cytochrome P450 2C9 (Homo sapiens) (P11712 whole entry, looked up): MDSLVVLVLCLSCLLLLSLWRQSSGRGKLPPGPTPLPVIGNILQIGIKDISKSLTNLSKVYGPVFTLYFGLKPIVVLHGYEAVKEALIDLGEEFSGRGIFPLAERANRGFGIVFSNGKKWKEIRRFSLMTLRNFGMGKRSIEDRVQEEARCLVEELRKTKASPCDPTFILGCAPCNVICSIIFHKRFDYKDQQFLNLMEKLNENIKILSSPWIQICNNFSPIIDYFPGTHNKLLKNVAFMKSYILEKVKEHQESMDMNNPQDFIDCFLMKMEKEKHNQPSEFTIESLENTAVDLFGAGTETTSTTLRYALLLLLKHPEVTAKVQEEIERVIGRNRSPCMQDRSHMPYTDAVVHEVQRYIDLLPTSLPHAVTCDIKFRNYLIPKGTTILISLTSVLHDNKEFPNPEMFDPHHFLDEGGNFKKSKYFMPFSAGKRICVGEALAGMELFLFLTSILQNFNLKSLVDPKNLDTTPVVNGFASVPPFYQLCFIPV

In the case of `c1ccc2cnncc2c1`, the molecule was classed as inactive in [1], in assay [3] and in [5]. Besides, the Potency entry in assay [2], in assay [4], in assay [6], in assay [7], in assay [8] and in assay [10] was “inactive” in each case. Further, the Potency in assay [9] was 14.2 µM (active).

In the case of `CC(C)=CCC/C(C)=C/C(=O)O`, the result in assay [1], in assay [3] and in assay [11] was inactive. Moreover, the Potency entry in assay [2], in assay [4], in assay [7], in assay [9], in [10] and in [13] was “inactive” in each case. The Potency in [12] was 39.9 µM (active).

Turning to `C[C@H]1O[C@@H](n2cc(F)c(=O)[nH]c2=O)[C@H](O)[C@@H]1O`, the outcome in [1], in assay [3] and in [5] was inactive. The Potency result in [2], in assay [4], in assay [6], in [14], in assay [15] and in assay [7] was “inactive” each time. For the same molecule, the Potency result in assay [12], in assay [8], in [9], in assay [10] and in assay [13] was “inactive” each time.

Take `O=S(=O)(c1cccc2cnccc12)N1CCCNCC1`: the result in [1], in [3], in assay [11] and in [5] was inactive. Also, the Potency in assay [2] is 26.6 µM (active). Moreover, the Potency entry in [4], in assay [12] and in assay [9] was “inactive” each time.

For `NC(=O)CCCCC1CCSS1` (stereo unspecified), the molecule was classed as inactive in [1], in assay [3] and in [11]. Moreover, the Potency result in [2], in assay [4], in [6], in [14], in assay [15] and in assay [7] was “inactive” in each case. Moreover, the Potency entry in [12], in assay [8], in assay [9] and in [13] was “inactive” throughout.

Take `OC1OC[C@@H](O)[C@H](O)[C@H]1O` (stereo partly specified): the molecule was classed as inactive in assay [1], in assay [3] and in assay [5]. Further, the Potency entry in [2], in assay [4], in [6], in assay [7], in [8] and in assay [9] was “inactive” throughout. Also, in assay [10], the Potency entry is “inactive”.

Turning to `C1CCCCCCCCCCC1`, the activation in [1] is 1.06% [at 11.8 µM]; in [6], 7.58% [at 19 µM]. Moreover, the activity change, negative = cytotoxicity was 4.48% [at 19 µM] in assay [2] and 2.86% [at 19 µM] in assay [4]. Further, the caspase activation in [3] was 0.953% [at 19 µM]. The caspase-3/7 activation in [11] was 0.0072% [at 19 µM]. In addition, the activity change, negative = inhibition is -0.464% [at 23.6 µM] in assay [7]; -20.8% [at 23.6 µM] in assay [12]; -1.08% [at 23.6 µM] in assay [8]; -1.65% [at 15.8 µM] in assay [10]; 3.28% [at 23.6 µM] in assay [13]. Besides, the Potency entry in assay [9] was “inactive”.

Turning to `Cc1nccn1CC1CCc2c(c3ccccc3n2C)C1=O` (stereo unspecified), the call in [1], in assay [3] and in assay [5] was inactive. The Potency entry in assay [2], in assay [4], in assay [6] and in assay [8] was “inactive” each time. Also, the Potency in [7] is 17.4 µM (active).

Regarding `O=C(O)/C=C/c1ccc(Cn2ccnc2)cc1`, the molecule was classed as inactive in [1], in assay [3], in [11] and in assay [5]. The Potency entry in [2], in assay [4], in assay [7] and in [10] was “inactive” throughout. Also, the Potency in assay [8] was 17.4 µM (active); in [9] it was 24.5 µM (active).

As to `CC/C=C\C#N`, the molecule was called inactive in assay [1], in assay [3], in assay [11] and in assay [5]. Also, the Potency entry in assay [2], in assay [4], in [7], in assay [8], in assay [9] and in assay [10] was “inactive” each time. Also, the Potency result in [13] is “inactive”.
